Laboratory results published in the supplement of paper PMC10849652.
Of roughly 7,900 targets only a part is listed; those with a hit were picked by preference. About 0.6% of all pairs of compound and target were hits.

Assays:
Experiment in all cases: log2 fold change, soluble protein after heating vs DMSO (PISA); higher = thermal stabilisation; K562 cells, 10 uM, 30 min; active = over 0.2 and 3.5 SD of the protein, either way, in both replicates (recomputed)
[1] = compound: CC[C@@H]1C(=O)N(C)c2cnc(Nc3ccc(C(=O)NC4CCN(C)CC4)cc3OC)nc2N1C1CCCC1
How it was run: (§1)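 Quantification of soluble protein used TMTpro 16plex LC-MS/MS, with channel sums equalised. Samples were the supernatant after 21,000xg for 90 min of pooled aliquots from K562 cells (2×10^6 cells/mL) treated with 10 μM compound for 30 min, heated for 3 min over 48°C-58°C, and extracted in PBS with 0.5% NP-40 at 4°C. Values, from duplicates, describe thermal stability against control samples on a log2 fold-change scale.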

volasertib = compound: CC[C@@H]1C(=O)N(C)c2cnc(Nc3ccc(C(=O)N[C@H]4CC[C@H](N5CCN(CC6CC6)CC5)CC4)cc3OC)nc2N1C(C)C [volasertib]
How it was run: as §1

[2] = compound: CC[C@H](C)N1C=C(C2=C(C=C(C=C21)C3=CN=C(C=C3)N4CCNCC4)C(=O)NCC5=C(C=C(NC5=O)C)C)C
How it was run: as §1

epoxomicin = compound: CC[C@H](C)[C@@H](C(=O)N[C@@H]([C@@H](C)O)C(=O)N[C@@H](CC(C)C)C(=O)[C@]1(CO1)C)NC(=O)[C@H]([C@@H](C)CC)N(C)C(=O)C [epoxomicin]
How it was run: as §1

[3] = compound: CCn1c(C(=O)N(C2CC2)C2CC2)cc2c3c(ncn3C)c(Nc3cc(C)n(C)n3)nc21
How it was run: as §1

[4] = compound: CCn1cc(-c2ccnc3[nH]c(-c4cccc(CN(C)C)c4)cc23)c(-c2ccc(NC(=O)N(C)C)cc2)n1
How it was run: as §1

[5] = compound: CN(C)CC(=O)Nc1ccc2[nH]c(=O)c3ccccc3c2c1
How it was run: as §1

rosiglitazone = compound: CN(CCOC1=CC=C(C=C1)C[C@H]2C(=O)NC(=O)S2)C3=CC=CC=N3 (racemic) [rosiglitazone]
How it was run: as §1

[6] = compound: CN1C2=C(C3=C1C(=O)N(N=C3)CC4=CC(=CC=C4)N)SC(=C2)S(=O)C
How it was run: as §1

[7] = compound: CN1CCC(CNc2ccc3ncc(-c4cccc(OC(F)(F)F)c4)n3n2)CC1
How it was run: as §1

saracatinib = compound: CN1CCN(CCOc2cc(OC3CCOCC3)c3c(Nc4c(Cl)ccc5c4OCO5)ncnc3c2)CC1 [saracatinib]
How it was run: as §1

sotrastaurin = compound: CN1CCN(c2nc(C3=C(c4c[nH]c5ccccc45)C(=O)NC3=O)c3ccccc3n2)CC1 [sotrastaurin]
How it was run: as §1

alvocidib = compound: CN1CC[C@H](c2c(O)cc(O)c3c(=O)cc(-c4ccccc4Cl)oc23)[C@H](O)C1 [alvocidib]
How it was run: as §1

Tubastatin A = compound: CN1CCc2c(c3ccccc3n2Cc2ccc(C(=O)NO)cc2)C1 [Tubastatin A]
How it was run: as §1

[8] = compound: CNC(=O)C1=CC=CC=C1NC2=NC(=NC=C2Cl)NC3=C(C=C(C=C3)N4CCOCC4)OC
How it was run: as §1

defactinib = compound: CNC(=O)c1ccc(Nc2ncc(C(F)(F)F)c(NCc3nccnc3N(C)S(C)(=O)=O)n2)cc1 [defactinib]
How it was run: as §1

rucaparib = compound: CNCc1ccc(-c2[nH]c3cc(F)cc4c3c2CCNC4=O)cc1 [rucaparib]
How it was run: as §1

[9] = compound: CNc1nc(-c2ccc3c(N)n[nH]c3c2)cc(N2C[C@@H](C(=O)NC3CCCCC3)CC[C@H]2C)n1
How it was run: as §1

encorafenib = compound: COC(=O)N[C@@H](C)CNc1nccc(-c2cn(C(C)C)nc2-c2cc(Cl)cc(NS(C)(=O)=O)c2F)n1 [encorafenib]
How it was run: as §1

[10] = compound: COC(=O)[C@H](CCSC)NC(=O)C1=C(C=C(C=C1)NC[C@H](CS)N)C2=CC=CC=C2
How it was run: as §1

Measured: log2 fold change

ALDH6A1 (UniProt Q02252)
UniProt Q02252, sequence (Q02252 whole entry, looked up): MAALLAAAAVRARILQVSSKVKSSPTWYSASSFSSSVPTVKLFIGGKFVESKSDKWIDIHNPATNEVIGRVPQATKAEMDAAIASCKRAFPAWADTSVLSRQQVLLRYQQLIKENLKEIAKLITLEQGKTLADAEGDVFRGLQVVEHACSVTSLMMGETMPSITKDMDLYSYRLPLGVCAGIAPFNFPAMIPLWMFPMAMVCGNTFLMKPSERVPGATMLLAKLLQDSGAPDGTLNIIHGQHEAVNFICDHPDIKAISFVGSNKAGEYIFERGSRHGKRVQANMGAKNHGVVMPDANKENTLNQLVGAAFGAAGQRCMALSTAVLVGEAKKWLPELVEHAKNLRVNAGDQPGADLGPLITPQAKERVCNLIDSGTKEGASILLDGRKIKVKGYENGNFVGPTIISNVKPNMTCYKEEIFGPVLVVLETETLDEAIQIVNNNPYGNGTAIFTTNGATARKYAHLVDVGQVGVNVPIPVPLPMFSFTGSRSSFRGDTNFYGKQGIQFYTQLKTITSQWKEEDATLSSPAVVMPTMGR
inactive: [1] 0.06 | volasertib -0.011 | [2] -0.059 | epoxomicin 0 | [3] 0.028 | [4] -0.06 | [5] -0.033 | rosiglitazone 0.093 | [6] -0.068 | [7] -0.004 | saracatinib 0.031 | sotrastaurin 0.144 | alvocidib -0.098 | Tubastatin A 0.03 | [8] 0.021 | defactinib -0.021 | rucaparib 0.021 | [9] -0.045 | encorafenib 0.024 | [10] -0.008

BID isoform 2 (UniProt P55957)
UniProt P55957, sequence (P55957 whole entry, looked up): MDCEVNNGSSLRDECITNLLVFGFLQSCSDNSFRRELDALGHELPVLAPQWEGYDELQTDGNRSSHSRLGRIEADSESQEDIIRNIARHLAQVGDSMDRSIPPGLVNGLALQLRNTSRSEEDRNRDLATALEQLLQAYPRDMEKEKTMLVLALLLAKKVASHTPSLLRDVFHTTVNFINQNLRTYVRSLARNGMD
inactive: [1] 0.013 | volasertib -0.196 | [2] -0.022 | epoxomicin -0.036 | [3] -0.022 | [4] 0.045 | [5] 0.042 | rosiglitazone 0.001 | [6] -0.068 | [7] -0.048 | saracatinib 0.008 | sotrastaurin 0.04 | alvocidib -0.018 | Tubastatin A 0.076 | [8] -0.053 | defactinib -0.031 | rucaparib 0.033 | [9] -0.017 | encorafenib -0.011 | [10] -0.032

BZW1 isoform 3 (UniProt Q7L1Q6)
UniProt Q7L1Q6, sequence (Q7L1Q6 whole entry, looked up): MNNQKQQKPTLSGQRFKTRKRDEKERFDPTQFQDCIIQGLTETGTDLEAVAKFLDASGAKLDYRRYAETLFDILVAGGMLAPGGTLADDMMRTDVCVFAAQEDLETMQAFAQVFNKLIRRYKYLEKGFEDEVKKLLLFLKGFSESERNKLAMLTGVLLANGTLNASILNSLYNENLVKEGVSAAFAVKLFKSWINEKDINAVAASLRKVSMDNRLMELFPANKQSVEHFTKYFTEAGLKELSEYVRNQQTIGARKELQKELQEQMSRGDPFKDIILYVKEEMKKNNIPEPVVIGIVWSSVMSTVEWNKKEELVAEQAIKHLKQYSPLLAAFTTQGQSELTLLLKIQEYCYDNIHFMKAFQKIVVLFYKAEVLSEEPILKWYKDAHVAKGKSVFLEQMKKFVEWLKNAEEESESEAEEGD
active: volasertib -0.82
inactive: [1] -0.273 | [2] 0.114 | epoxomicin 0.019 | [3] -0.128 | [4] -0.041 | [5] 0.104 | rosiglitazone 0.063 | [6] 0.068 | [7] -0.33 | saracatinib -0.083 | sotrastaurin -0.207 | alvocidib -0.098 | Tubastatin A 0.047 | [8] -0.054 | defactinib -0.141 | rucaparib 0.128 | [9] 0.027 | encorafenib 0.158 | [10] -0.1

AKAP8 (UniProt O43823)
active: volasertib -0.268
inactive: [1] 0.069 | [2] -0.017 | epoxomicin 0.003 | [3] 0.02 | [4] 0.026 | [5] -0.03 | rosiglitazone 0.017 | [6] 0 | [7] -0.131 | saracatinib 0.012 | sotrastaurin -0.021 | alvocidib 0.112 | Tubastatin A 0.002 | [8] -0.073 | defactinib 0.01 | rucaparib 0.017 | [9] -0.126 | encorafenib 0.037 | [10] 0.008

ACAP2 (UniProt Q15057)
UniProt Q15057, sequence (Q15057 whole entry, looked up): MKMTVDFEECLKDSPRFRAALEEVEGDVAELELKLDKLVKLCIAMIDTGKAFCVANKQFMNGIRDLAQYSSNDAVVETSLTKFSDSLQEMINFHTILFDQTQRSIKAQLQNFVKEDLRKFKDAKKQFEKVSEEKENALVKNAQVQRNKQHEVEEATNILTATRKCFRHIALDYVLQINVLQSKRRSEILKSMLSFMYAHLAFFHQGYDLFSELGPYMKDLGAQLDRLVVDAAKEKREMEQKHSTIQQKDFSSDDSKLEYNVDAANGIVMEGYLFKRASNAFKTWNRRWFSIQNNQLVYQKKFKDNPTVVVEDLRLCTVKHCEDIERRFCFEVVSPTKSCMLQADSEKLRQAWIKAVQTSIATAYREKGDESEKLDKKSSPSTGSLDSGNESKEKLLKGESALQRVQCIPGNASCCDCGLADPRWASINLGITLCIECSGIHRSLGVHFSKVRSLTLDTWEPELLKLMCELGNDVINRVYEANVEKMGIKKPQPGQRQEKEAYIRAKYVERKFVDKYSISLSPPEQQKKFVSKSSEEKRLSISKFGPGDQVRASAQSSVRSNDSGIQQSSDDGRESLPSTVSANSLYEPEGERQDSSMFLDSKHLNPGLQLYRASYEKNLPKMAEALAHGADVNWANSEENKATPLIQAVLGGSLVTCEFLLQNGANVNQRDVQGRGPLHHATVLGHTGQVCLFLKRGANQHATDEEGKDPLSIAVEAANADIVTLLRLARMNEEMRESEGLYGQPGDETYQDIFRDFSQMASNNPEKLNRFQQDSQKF
inactive: [1] -0.034 | volasertib -0.192 | [2] 0.066 | epoxomicin -0.002 | [3] -0.007 | [4] -0.015 | [5] 0.065 | rosiglitazone 0.023 | [6] -0.004 | [7] 0.063 | saracatinib -0.02 | sotrastaurin -0.029 | alvocidib -0.068 | Tubastatin A 0.001 | [8] 0.031 | defactinib -0.032 | rucaparib -0.016 | [9] -0.04 | encorafenib 0.062 | [10] -0.026

ATR (UniProt Q13535)
inactive: [1] -0.063 | volasertib -0.197 | [2] -0.02 | epoxomicin 0.048 | [3] -0.071 | [4] -0.041 | [5] 0.052 | rosiglitazone 0.049 | [6] -0.017 | [7] 0 | saracatinib -0.044 | sotrastaurin -0.013 | alvocidib -0.107 | Tubastatin A 0.02 | [8] 0.014 | defactinib -0.035 | rucaparib 0.008 | [9] 0.039 | encorafenib 0.008 | [10] -0.024

AKR1C2 (UniProt P52895)
UniProt P52895, sequence (P52895 whole entry, looked up): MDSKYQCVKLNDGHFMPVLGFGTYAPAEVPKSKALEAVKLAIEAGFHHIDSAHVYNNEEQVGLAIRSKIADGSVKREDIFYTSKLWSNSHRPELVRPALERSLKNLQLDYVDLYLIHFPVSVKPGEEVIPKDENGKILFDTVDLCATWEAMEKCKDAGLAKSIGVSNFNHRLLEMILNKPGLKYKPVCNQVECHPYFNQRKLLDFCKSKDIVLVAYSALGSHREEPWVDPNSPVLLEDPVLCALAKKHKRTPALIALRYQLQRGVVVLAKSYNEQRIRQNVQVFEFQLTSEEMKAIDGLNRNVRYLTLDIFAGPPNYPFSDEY
active: [6] 0.568
inactive: [1] 0.27 | volasertib 0.087 | [2] 0.03 | epoxomicin -0.139 | [3] -0.039 | [4] 0.002 | [5] -0.006 | rosiglitazone -0.001 | [7] -0.016 | saracatinib -0.108 | sotrastaurin -0.009 | alvocidib 0.08 | Tubastatin A 0.111 | [8] 0.052 | defactinib 0.146 | rucaparib 0.146 | [9] 0.047 | encorafenib 0.094 | [10] -0.06

AGO1 (UniProt Q9UL18)
inactive: [1] 0.215 | volasertib 0.124 | [2] -0.1 | epoxomicin -0.148 | [3] -0.029 | [4] 0.032 | [5] 0.098 | rosiglitazone 0.042 | [6] 0.14 | [7] -0.151 | saracatinib -0.066 | sotrastaurin -0.307 | alvocidib 0.141 | Tubastatin A -0.164 | [8] -0.039 | defactinib -0.03 | rucaparib 0.16 | [9] -0.085 | encorafenib 0.086 | [10] -0.036

ARRDC1 (UniProt Q8N5I2)
UniProt Q8N5I2, sequence (Q8N5I2 whole entry, looked up): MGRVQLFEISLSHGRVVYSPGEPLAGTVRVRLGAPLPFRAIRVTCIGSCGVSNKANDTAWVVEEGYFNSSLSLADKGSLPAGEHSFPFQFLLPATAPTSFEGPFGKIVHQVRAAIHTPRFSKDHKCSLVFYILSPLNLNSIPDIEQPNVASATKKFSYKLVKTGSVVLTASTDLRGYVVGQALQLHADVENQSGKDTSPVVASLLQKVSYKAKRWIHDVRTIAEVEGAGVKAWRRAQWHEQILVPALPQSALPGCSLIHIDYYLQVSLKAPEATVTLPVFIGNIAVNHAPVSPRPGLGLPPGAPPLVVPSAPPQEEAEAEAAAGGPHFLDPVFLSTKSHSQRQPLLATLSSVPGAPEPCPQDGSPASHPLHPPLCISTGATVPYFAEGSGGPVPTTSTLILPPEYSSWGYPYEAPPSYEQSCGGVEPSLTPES
inactive: [1] -0.063 | volasertib -0.137 | [2] -0.09 | epoxomicin -0.057 | [3] 0.09 | [4] 0 | [5] 0.023 | rosiglitazone -0.072 | [6] -0.038 | [7] 0.027 | saracatinib 0.17 | sotrastaurin -0.026 | alvocidib -0.275 | Tubastatin A 0.004 | [8] -0.06 | defactinib -0.046 | rucaparib 0.075 | [9] -0.02 | encorafenib -0.01 | [10] -0.006

AGAP3 isoform 4 (UniProt Q96P47)
inactive: [1] 0.154 | volasertib -0.038 | [2] 0.105 | epoxomicin 0.034 | [3] 0.019 | rosiglitazone 0.162 | sotrastaurin -0.233 | alvocidib -0.011 | Tubastatin A 0.166 | [8] -0.033 | rucaparib 0.178 | encorafenib -0.104

APAF1 (UniProt O14727)
UniProt O14727, sequence (O14727 whole entry, looked up): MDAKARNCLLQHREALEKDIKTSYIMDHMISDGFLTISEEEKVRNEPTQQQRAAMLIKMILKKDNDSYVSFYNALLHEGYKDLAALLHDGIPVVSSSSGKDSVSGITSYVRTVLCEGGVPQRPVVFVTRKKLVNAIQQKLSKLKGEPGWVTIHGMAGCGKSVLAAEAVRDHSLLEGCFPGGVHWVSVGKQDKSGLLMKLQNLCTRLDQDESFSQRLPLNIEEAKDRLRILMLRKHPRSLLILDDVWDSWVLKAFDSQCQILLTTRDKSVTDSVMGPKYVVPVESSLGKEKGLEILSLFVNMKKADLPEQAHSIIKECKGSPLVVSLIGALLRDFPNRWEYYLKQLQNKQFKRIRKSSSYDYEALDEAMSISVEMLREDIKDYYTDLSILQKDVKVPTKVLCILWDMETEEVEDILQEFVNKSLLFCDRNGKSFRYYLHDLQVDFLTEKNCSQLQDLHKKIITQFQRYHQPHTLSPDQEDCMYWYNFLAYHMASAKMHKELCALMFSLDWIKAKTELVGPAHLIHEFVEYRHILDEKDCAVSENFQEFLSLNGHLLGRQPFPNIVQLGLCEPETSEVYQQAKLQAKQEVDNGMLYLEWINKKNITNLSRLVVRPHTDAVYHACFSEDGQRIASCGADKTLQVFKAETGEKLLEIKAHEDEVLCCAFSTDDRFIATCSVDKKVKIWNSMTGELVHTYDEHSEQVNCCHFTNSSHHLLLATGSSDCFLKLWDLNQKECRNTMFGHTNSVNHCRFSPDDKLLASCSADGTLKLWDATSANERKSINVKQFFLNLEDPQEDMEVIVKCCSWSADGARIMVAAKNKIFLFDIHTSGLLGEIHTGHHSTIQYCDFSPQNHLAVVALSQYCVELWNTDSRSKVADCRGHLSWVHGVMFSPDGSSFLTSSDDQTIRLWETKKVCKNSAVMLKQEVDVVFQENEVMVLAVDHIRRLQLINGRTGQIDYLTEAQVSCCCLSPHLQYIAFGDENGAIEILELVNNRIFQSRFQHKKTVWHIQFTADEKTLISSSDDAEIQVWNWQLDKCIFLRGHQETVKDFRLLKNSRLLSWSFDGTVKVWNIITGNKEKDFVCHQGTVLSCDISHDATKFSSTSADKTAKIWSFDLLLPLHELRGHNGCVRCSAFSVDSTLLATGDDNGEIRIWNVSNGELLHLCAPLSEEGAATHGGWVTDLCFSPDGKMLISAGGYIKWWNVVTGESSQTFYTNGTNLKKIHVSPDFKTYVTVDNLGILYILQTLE
inactive: [1] -0.123 | volasertib -0.076 | [2] 0.187 | epoxomicin -0.045 | [3] -0.231 | [4] -0.009 | [5] 0.037 | [6] 0.148 | [7] -0.088 | saracatinib -0.088 | sotrastaurin 0 | alvocidib -0.026 | [8] 0.109 | defactinib 0.082 | rucaparib 0.103 | [9] 0.032 | encorafenib 0.158 | [10] 0.05

ACTBL2 (UniProt Q562R1)
inactive: [1] -0.121 | volasertib 0.153 | [2] -0.133 | epoxomicin -0.1 | [3] 0.05 | [4] 0.162 | [5] -0.3 | rosiglitazone 0.07 | [6] 0.011 | [7] 0.065 | saracatinib -0.054 | sotrastaurin 0.179 | [8] 0.158 | defactinib 0.432 | rucaparib -0.711 | [9] 0.035 | encorafenib 0.239 | [10] 0.15

AKAP8L (UniProt Q9ULX6)
active: volasertib -0.394 | defactinib -0.477
inactive: [1] -0.14 | [2] 0.059 | epoxomicin 0.072 | [3] -0.074 | [4] -0.039 | [5] 0.043 | rosiglitazone 0.101 | [6] 0.171 | [7] -0.25 | saracatinib -0.127 | sotrastaurin -0.203 | alvocidib -0.21 | Tubastatin A 0.055 | [8] -0.097 | rucaparib -0.008 | [9] 0.027 | encorafenib 0.025 | [10] 0.049

ACOX3 (UniProt O15254)
active: Tubastatin A -0.465
inactive: [1] -0.346 | volasertib 0.028 | [2] -0.069 | epoxomicin -0.113 | [3] 0.011 | [5] -0.129 | rosiglitazone 0.044 | sotrastaurin -0.039 | alvocidib -0.097 | [8] -0.034 | defactinib -0.063 | rucaparib -0.313 | encorafenib -0.036 | [10] 0.046

BAD (UniProt Q92934)
UniProt Q92934, sequence (Q92934 whole entry, looked up): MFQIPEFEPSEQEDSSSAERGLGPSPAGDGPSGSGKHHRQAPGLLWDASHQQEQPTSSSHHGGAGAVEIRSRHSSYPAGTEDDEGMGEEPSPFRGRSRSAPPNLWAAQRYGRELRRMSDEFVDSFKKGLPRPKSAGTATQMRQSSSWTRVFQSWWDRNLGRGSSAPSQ
inactive: [1] -0.043 | volasertib 0.038 | [2] 0.085 | epoxomicin -0.086 | [3] 0.014 | [4] 0.022 | [5] -0.125 | rosiglitazone 0.059 | [6] -0.069 | [7] -0.006 | saracatinib 0.021 | sotrastaurin 0.273 | alvocidib 0.005 | [8] -0.032 | defactinib 0.03 | rucaparib 0.032 | [9] -0.016 | encorafenib -0.047 | [10] -0.004

APOH (UniProt P02749)
UniProt P02749, sequence (P02749 whole entry, looked up): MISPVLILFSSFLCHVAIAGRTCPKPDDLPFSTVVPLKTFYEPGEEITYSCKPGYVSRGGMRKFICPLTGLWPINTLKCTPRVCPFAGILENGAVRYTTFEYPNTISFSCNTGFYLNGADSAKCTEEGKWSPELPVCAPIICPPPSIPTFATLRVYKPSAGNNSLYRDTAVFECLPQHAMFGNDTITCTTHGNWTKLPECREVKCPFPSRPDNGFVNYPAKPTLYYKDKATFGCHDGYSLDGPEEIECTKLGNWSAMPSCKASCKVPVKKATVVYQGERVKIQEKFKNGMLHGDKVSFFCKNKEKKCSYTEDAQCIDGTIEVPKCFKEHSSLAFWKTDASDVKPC
inactive: [1] -0.397 | volasertib -0.443 | [2] -0.167 | [3] -0.171 | [4] 0.078 | [5] -0.141 | rosiglitazone -0.048 | [6] 0.48 | [7] 0.077 | saracatinib 0.097 | sotrastaurin 0.317 | alvocidib 0.371 | Tubastatin A -0.128 | [8] -0.032 | defactinib -0.042 | rucaparib -0.13 | [9] -0.391 | encorafenib 0.041 | [10] -0.021

AARSD1 (UniProt Q9BTE6)
UniProt Q9BTE6, sequence (Q9BTE6 whole entry, looked up): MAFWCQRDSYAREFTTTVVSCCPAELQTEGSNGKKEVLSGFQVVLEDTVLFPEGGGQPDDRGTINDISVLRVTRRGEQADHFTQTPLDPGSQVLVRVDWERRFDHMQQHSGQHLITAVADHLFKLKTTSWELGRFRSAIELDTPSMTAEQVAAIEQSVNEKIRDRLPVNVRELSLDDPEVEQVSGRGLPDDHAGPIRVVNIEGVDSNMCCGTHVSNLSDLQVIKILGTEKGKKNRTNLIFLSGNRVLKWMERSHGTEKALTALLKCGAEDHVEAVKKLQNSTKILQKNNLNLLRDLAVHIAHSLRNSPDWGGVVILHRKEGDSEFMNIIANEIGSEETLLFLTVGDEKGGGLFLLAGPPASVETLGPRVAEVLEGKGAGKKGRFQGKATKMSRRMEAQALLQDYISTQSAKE
inactive: [1] -0.042 | volasertib -0.227 | [2] -0.121 | [3] -0.046 | rosiglitazone 0.085 | [6] 0.283 | saracatinib 0.008 | alvocidib -0.15 | [8] 0.08 | rucaparib 0.014 | [9] 0.165 | encorafenib -0.042
